The nature of assay [1]: qHTS profiling of the MIPE4 collection as inhibitors of Plasmodium falciparum (3D7) proliferation (AID 743344).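 Further: scaled between DMSO vehicle wells and 0.29 µM artemisinin as full inhibition.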 Conditions: P. falciparum 3D7 in erythrocytes, SYBR Green DNA fluorescence, 72 h; at 28.5 µM unless noted. The method in brief: (§1)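 Erythrocytes infected with P. falciparum (0.3% parasitemia, 2.5% hematocrit) incubated with compounds 72 h at 37 C, 5% CO2. Lysis with saponin/Triton buffer containing SYBR Green I, overnight at room temperature in the dark; DNA fluorescence (485/535 nm) normalised to 0.29 uM artemisinin and DMSO.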
On the technique in general: qHTS replaces the single test concentration by a dilution series.

Assay [2] can be described thus: qHTS profiling of the MIPE4 collection as inhibitors of Plasmodium falciparum (DD2) proliferation (AID 743345). Conditions: P. falciparum Dd2 in erythrocytes, SYBR Green DNA, 72 h; at 28.5 µM unless noted. In short, it runs like this:
as §1

Assay [3] can be described thus: qHTS profiling of the MIPE4 collection as inhibitors of Plasmodium falciparum (DD2) proliferation (Rep 2) (AID 743346). Conditions: P. falciparum Dd2 in erythrocytes, SYBR Green DNA, 72 h; at 28.5 µM unless noted. In short, it runs like this: as §1
Assay [4] is described as follows: qHTS profiling of the MIPE4 collection as inhibitors of Plasmodium falciparum (HB3) proliferation (AID 743347).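 Further: plate controls were DMSO vehicle wells for no effect and artemisinin wells for full effect.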 Conditions: P. falciparum HB3 in erythrocytes, SYBR Green DNA, 72 h; at 28.5 µM unless noted. The method in brief:
as §1

Assay [5] in a line: High-throughput drug toxicity screening in the BPDCN cell line Gen2.2 (AID 1224824).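 Further: cells exposed to compounds for 48 h before reading.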 Conditions: Gen2.2 BPDCN cells; at 45.8 µM (top of the series) unless noted. The method in brief:
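Gen2.2 cells (500/well) in phenol red-free RPMI with 10% FBS were exposed to compounds for 48 h at 37 °C, 5% CO2. Viability was read by CellTiter-Glo luminescence and normalized to DMSO (100%) and 9.2 uM bortezomib (0%).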

Assay [6] in a line: High-throughput drug toxicity screening in the BPDCN cell line Cal-1 (AID 1224825). Conditions: Cal-1 BPDCN cell viability, qHTS; at 45.8 µM (top of the series) unless noted. The method in brief: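 Exponentially growing Cal-1 cells, 500 per well in phenol red-free RPMI with 10% FBS, were exposed to compounds for 48 h at 37 °C, 5% CO2. Viability was read by CellTiter-Glo luminescence and normalised to DMSO (100%) and 9.2 uM bortezomib (0%).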

Assay [7] in a line: qHTS assay for measurement of the activity of small molecule inhibitors on Zika virus induced Caspase-3 activity in human astrocytoma cells (AID 1224859; active means well fitted curve in the direction sought with a large enough effect; an effect the other way counts as inactive or inconclusive;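 further: plate controls were ZIKV-infected untreated cells for no effect and uninfected cells for full effect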). In short, it runs like this: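 Compound added 1 h pre-infection; ZIKV 2 FFU/cell on SNB-19 cells, 6 h, 37 C/5% CO2. Caspase-Glo 3/7 luminescence; values as % inhibition of ZIKV-induced caspase activity.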
The nature of assay [8]: qHTS Screen of the MIPE 4.0 Collection Against Ewings Sarcoma (RDES) (AID 1259252; active means well fitted curve in the direction sought with a large enough effect; an effect the other way counts as inactive or inconclusive; further: nearly all actives have a fitted effect of over 35% in size; further: potency means the concentration at half of the fitted maximal effect). The method in brief: (§2)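 Here, cells in 5% FBS RPMI were exposed for two days (48 h) to compound dilutions added four hours after plating. ATP-based CellTiter-Glo luminescence measured viability, normalized to vehicle and no-cell blanks.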
A short description of assay [9]: qHTS Screen of the MIPE 4.0 Collection Against Ewings Sarcoma (EW8) (AID 1259255; active means well fitted curve in the direction sought with a large enough effect; an effect the other way counts as inactive or inconclusive; further: nearly all actives have a fitted effect of over 35% in size; further: potency means the concentration at half of the fitted maximal effect;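 on viability: 100% = DMSO-treated cells and 0% = medium-only wells without cells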). In short, it runs like this: as §2
Assay [10] in a line: qHTS Screen of the MIPE 4.0 Collection Against Ewings Sarcoma (TC32) (AID 1259256; active means well fitted curve in the direction sought with a large enough effect; an effect the other way counts as inactive or inconclusive; further: nearly all actives have a fitted effect of over 45% in size; further: potency means the concentration at half of the fitted maximal effect). The method in brief:
as §2

Assay [11] in a line: qHTS Screen of the MIPE 4.0 Collection Against Ewings Sarcoma (TC71) (AID 1259253; active means well fitted curve in the direction sought with a large enough effect; an effect the other way counts as inactive or inconclusive; further: potency means the concentration at half of the fitted maximal effect; nearly all actives have a fitted effect of over 40% in size). The method in brief: as §2
Assay [12] in a line: qHTS assay to identify small molecule inhibitors of chordoma cells - UCH-1 (AID 1259355; active means well fitted curve in the direction sought with a large enough effect; an effect the other way counts as inactive or inconclusive; further: on the % scale 0 is the no-effect control and ±100 the full control effect; nearly all actives have a fitted effect of over 55% in size). The method in brief: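 Luminescent ATP read-out (CellTiter-Glo, 30min at room temperature) measured viability of UCH-1 cells exposed for 48hr to test drugs at 15 concentrations, co-dosed with a five-agent combination of auranofin, camptothecin, doxorubicin, rubitecan and topotecan.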
Assay [13] in a line: qHTS profiling for inhibitors of Plasmodium falciparum (HB3) proliferation (AID 743324; active means well fitted curve in the direction sought with a large enough effect; an effect the other way counts as inactive or inconclusive;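 further: 100% = DMSO vehicle wells and 0% = artemisinin-treated control wells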). Conditions: Plasmodium falciparum HB3 blood-stage proliferation; at 28.7 µM (top of the series) unless noted. The method in brief:
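P. falciparum HB3 grown in erythrocytes (0.3% parasitemia, 2.5% hematocrit final) with compound for 72 h at 37 C, 5% CO2. Parasite DNA detected by SYBR Green after saponin/triton lysis overnight; normalized to 0.29 uM artemisinin and DMSO.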

Assay [14] is described as follows: Identifying Small Molecule Inhibitors of Pancreatic Cancer Stem Cells (A2780, Spheroid) (AID 1259357; active means well fitted curve in the direction sought with a large enough effect; an effect the other way counts as inactive or inconclusive;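 further: spheroids pre-formed over 14 days in stem cell medium on hydrogel; potency means the concentration at half of the fitted maximal effect; compound exposure lasted 48 h before the ATP luminescence read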). Conditions: Potency: A2780 spheroid viability. In short, it runs like this: (§3)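 After a 4 h attachment period, compounds were pinned into wells and cultures held 48 h under standard incubator conditions. Viability was then measured as CellTiter-Glo luminescence following 10 min at room temperature.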

Assay [15] in a line: Identifying Small Molecule Inhibitors of Pancreatic Cancer Stem Cells (SN12C, Adherent) (AID 1259358; active means well fitted curve in the direction sought with a large enough effect; an effect the other way counts as inactive or inconclusive;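 further: potency means the concentration at half of the fitted maximal effect; cell survival measured after 48 h of compound exposure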). The method in brief:
(§4)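 Luminescent ATP readout (CellTiter-Glo) quantifies surviving cells after a 48 h drug incubation. Normalization uses DMSO wells as no inhibition and media-only wells as full inhibition; bortezomib served as positive control.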

Assay [16] can be described thus: Identifying Small Molecule Inhibitors of Pancreatic Cancer Stem Cells (SN12C, Spheroid) (AID 1259360; active means well fitted curve in the direction sought with a large enough effect; an effect the other way counts as inactive or inconclusive; further: potency means the concentration at half of the fitted maximal effect). Conditions: Potency: SN12C spheroid viability. The method in brief: as §3
A short description of assay [17]: Identifying Small Molecule Inhibitors of Pancreatic Cancer Stem Cells (A278, Adherent) (AID 1259361; active means well fitted curve in the direction sought with a large enough effect; an effect the other way counts as inactive or inconclusive; further: nearly all actives have a fitted effect of over 35% in size). In short, it runs like this: as §4

SMILES strings stand for the structures. Inconclusive results are not listed. The source made the active and inactive calls. Unless noted, how the calls were made is not given here.

As for `Cc1cnc(-c2cc(N3CCN(C(=O)CCS(C)(=O)=O)CC3)ncc2Cl)c(C)c1`, in [1], the parasite growth, % of DMSO control came to 58.6%. For the same compound, the parasite growth remaining, % of DMSO control (lower = more inhibition) in assay [2] is 93.9%. In assay [3], the parasite growth, % of control (lower = inhibition) was 110%. Also, the growth, % of control in [4] came to 76.4%. The cell viability, % of control (lower = more cytotoxic) in assay [5] worked out at 120%. In addition, in assay [6], the viability (% of control) stood at 64.7%. In addition, the Potency entry in [7], in [8] and in assay [9] was “inactive” throughout.
In the case of `O=c1[nH]c(=O)n([C@H]2C[C@@H](O)[C@@H](CO)O2)cc1I`, the parasite growth, % of DMSO control in assay [1] stood at 85%. Besides, in [2], the parasite growth remaining, % of DMSO control (lower = more inhibition) turned out to be 39.2%. For the same compound, the parasite growth, % of control (lower = inhibition) in assay [3] was determined as 77.7%. In addition, in [5], the cell viability, % of control (lower = more cytotoxic) worked out at 138%. Further, the viability (% of control) in [6] is 87.5%. Further, the Potency entry in assay [7] and in assay [8] was “inactive” throughout. In assay [9], the Potency was 5.26 µM (active).
As for `CO[C@H]1/C=C\O[C@@]2(C)Oc3c(C)c(O)c4c(O)c(c5c(nc6cc(C)ccn65)c4c3C2=O)NC(=O)C(C)=CC=C[C@H](C)[C@H](O)[C@@H](C)[C@@H](O)[C@@H](C)[C@H](OC(C)=O)[C@H]1C`, the parasite growth, % of DMSO control in assay [1] was 11%. In assay [2], the parasite growth remaining, % of DMSO control (lower = more inhibition) came to 31.8%. In addition, the parasite growth, % of control (lower = inhibition) in [3] amounted to 7.3%. Further, the growth, % of control in assay [4] stood at 5.21%. Further, in [5], the cell viability, % of control (lower = more cytotoxic) came out at 4.46%. Moreover, in assay [6], the viability (% of control) stood at 32.4%. In addition, the Potency result in [7], in [8] and in assay [10] was “inactive” in each case.
In assay [1], `O=C(Nc1cccc2c(=O)cc(-c3nn[nH]n3)oc12)c1ccc(OCCCCc2ccccc2)cc1` came in with a parasite growth, % of DMSO control of 8.12%. Besides, the parasite growth remaining, % of DMSO control (lower = more inhibition) in assay [2] came out at 31.5%. In addition, in assay [3], the parasite growth, % of control (lower = inhibition) stood at 15.1%. The compound further came in with a growth, % of control in [4] of 7.59%. For the same compound, the cell viability, % of control (lower = more cytotoxic) in assay [5] amounted to 51.3%. Also, the viability (% of control) in assay [6] is 26.2%. The Potency in assay [8] was 16.6 µM (active); in assay [11], 18.7 µM (active); in assay [10] it was 18.7 µM (active).
Consider `CS(=O)(=O)c1ccc(C2=C(c3ccccc3)C(=O)OC2)cc1`, for which the parasite growth, % of DMSO control in assay [1] came to 94.3%. For the same compound, the parasite growth remaining, % of DMSO control (lower = more inhibition) in assay [2] came to 83.1%. The parasite growth, % of control (lower = inhibition) in assay [3] came out at 70.8%. Also, in assay [4], the growth, % of control turned out to be 58.5%. In [5], the cell viability, % of control (lower = more cytotoxic) was determined as 123%. Besides, the viability (% of control) in [6] was 109%. In addition, the Potency result in assay [7] and in assay [8] was “inactive” each time. The Potency in assay [11] is 18.7 µM (active). For the same compound, the compound was classed as inactive in assay [12].
In turn, `CC[C@]1(O)C[C@H]2CN(CCC3=c4ccccc4=N[C]3[C@@](C(=O)OC)(c3cc4c(cc3OC)N(C)[C@H]3[C@@](O)(C(N)=O)[C@H](O)[C@]5(CC)C=CCN6CC[C@]43[C@@H]65)C2)C1` showed a parasite growth, % of DMSO control in assay [1] of 18.7%. Besides, the parasite growth remaining, % of DMSO control (lower = more inhibition) in assay [2] was determined as 14.1%. In addition, the parasite growth, % of control (lower = inhibition) in assay [3] was 35%. In [4], this compound displayed a growth, % of control of 17.4%. Further, the cell viability, % of control (lower = more cytotoxic) in [5] is 14.7%. Also, in assay [6], the viability (% of control) amounted to 14.9%. The results for the Potency in [8] and in [11] were 0.0033 µM (active) and 0.0264 µM (active), respectively. The Potency entry in [10] is “inactive”.
In assay [1], `O=C(O)c1nc(=O)[nH]c(=O)[nH]1` gave a parasite growth, % of DMSO control of 88.8% [at 9.64 µM]. Also, in assay [2], the parasite growth remaining, % of DMSO control (lower = more inhibition) came to 106% [at 9.64 µM]. For the same compound, in [3], the parasite growth, % of control (lower = inhibition) amounted to 93.6% [at 9.64 µM]. The growth, % of control in assay [4] was found to be 89.9% [at 9.64 µM]. For the same compound, the cell viability, % of control (lower = more cytotoxic) in assay [5] was determined as 161% [at 23.2 µM]. Besides, in assay [6], the viability (% of control) is 99.2% [at 23.2 µM]. Moreover, the Potency entry in [7], in assay [8], in [9] and in assay [10] was “inactive” throughout. The outcome in assay [12] was inactive.
Compound `CN1CCc2c(n(Cc3ccc(C(=O)NO)cc3)c3ccccc23)C1` gave a parasite growth, % of DMSO control in [1] of 5.97%. The parasite growth remaining, % of DMSO control (lower = more inhibition) in assay [2] is 11.6%. The parasite growth, % of control (lower = inhibition) in [3] is 9.26%. In addition, the growth, % of control in assay [4] amounted to 4.11%. Besides, the cell viability, % of control (lower = more cytotoxic) in assay [5] was 17.7%. Besides, the viability (% of control) in assay [6] amounted to 3.16%. Moreover, in assay [7], the Potency result was “inactive”. The Potency is 14.8 µM (active) in assay [8], 18.7 µM (active) in assay [11] and 13.2 µM (active) in [10].
The compound `C[C@@H](O[C@H]1OCCN(Cc2n[nH]c(=O)[nH]2)[C@@H]1c1ccc(F)cc1)c1cc(C(F)(F)F)cc(C(F)(F)F)c1` gave a remaining proliferation (% of control), lower = more inhibition in [13] of 9.06%. In [1], the parasite growth, % of DMSO control came to 26.5%. The parasite growth remaining, % of DMSO control (lower = more inhibition) in [2] worked out at 52.9%. For the same compound, in assay [3], the parasite growth, % of control (lower = inhibition) turned out to be 66.5%. This compound returned a growth, % of control in assay [4] of 34.2%. In addition, the cell viability, % of control (lower = more cytotoxic) in assay [5] is 39.1%. In addition, the viability (% of control) in [6] came out at 16.1%. The Potency in assay [11] is 20.9 µM (active); in [9], 26.4 µM (active); in assay [10], 16.6 µM (active); in assay [14], 18.7 µM (active); in assay [15], 18.7 µM (active); in assay [16] it was 20.9 µM (active). For the same compound, the IC50 (viability decrease) in [17] is 16.6 µM (active).

The values are drawn from PubChem BioAssay (NCATS).
